# Test results published in the supplement of paper PMC5736601.
# ± gives the uncertainty stated by the source.
# System: human primary fetal neurons
# Assay: surviving MAP-2+ neurons after FeSO4 challenge with drug pre-treatment, relative to untreated control (% of untreated control); higher = more neuroprotection against iron toxicity
# Details: 10 µM; FeSO4 concentration 25-50 µM; 24 h
# Experimental: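 Human fetal primary neurons (96-well, AIM-V serum-free medium) were pre-treated for 1 h with each NINDS Custom Collection II drug at 10 µM, then challenged with FeSO4 (25 or 50 µM). After 24 h they were fixed, stained with anti-MAP-2 and counted by automated imaging (ImageXpress/MetaXpress). MAP-2+ neuron counts were normalised to untreated control wells (100%); values are the mean of 1-4 independent experiments, each in quadruplicate.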
row,SMILES,surviving MAP-2+ neurons
1,Cc1ccc(O)cc1.Cc1cccc(O)c1.Cc1ccccc1O,6.04 ± 1.1
2,CN(C)CCOC(c1ccccc1)c1ccccc1.Cn1c(=O)c2[nH]c(Cl)nc2n(C)c1=O,36.5 ± 5.3
